# Screening data from PubChem BioAssay.
# FBPA Giardia inh = Giardia lamblia aldolase inhibition; A8B2U2; purified Giardia FBPA; Potency, µM (doses to about 59.6 µM), without a hit: at the highest dose activity, negative = inhibition, actives largely listed as inhibitors; 290,000 compounds, 0.71% hits; note: potency is the fitted concentration of half-maximal effect; nearly all actives have a fitted effect of over 55% in size
# Target sequence (A8B2U2 whole entry, looked up): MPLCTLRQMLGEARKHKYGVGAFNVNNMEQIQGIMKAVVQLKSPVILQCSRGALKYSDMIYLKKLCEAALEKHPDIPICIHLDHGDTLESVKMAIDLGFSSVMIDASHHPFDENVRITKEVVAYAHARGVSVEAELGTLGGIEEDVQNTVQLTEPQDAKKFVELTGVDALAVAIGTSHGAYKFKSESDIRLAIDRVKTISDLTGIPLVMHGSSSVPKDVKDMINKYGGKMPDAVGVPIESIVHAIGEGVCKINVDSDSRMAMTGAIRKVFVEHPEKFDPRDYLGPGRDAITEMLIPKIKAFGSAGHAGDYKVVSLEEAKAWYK
#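 Giardia FBPA (40 nM reagent) was preincubated 10 min at RT with compound (up to 57.5 uM final), then substrate plus GAPDH/TPI/NAD/arsenate coupling system with diaphorase/resazurin was added; resorufin fluorescence (525/598 nm) was read after 20 min.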
# HCMV inh = inhibitors of human cytomegalovirus; HFF cells, HCMV-luciferase reporter, 72 h; stronger effect = lower value; 410,000 compounds, 4.5% hits; activity change, negative = inhibition, % at 57.5 µM; AID 1259415; in the data active = activity change below about -60%; inconclusive = no clear call, values can overlap the other calls; inactive = above about -39%
#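 After 16 h attachment at 37C, HFF cells received test compound and HCMV-luciferase (1 PFU/cell); reporter luminescence read 72 h later, data normalized against buffer-only and known inhibitor Salinomycin.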
# Sm TGR inh = S. mansoni TGR enzyme inhibition. Potency, µM (highest dose often 114 µM), for the others: at the highest dose activity change, negative = inhibition, hits mostly inhibitors. Q962Y6. 360,000 compounds, 3% hits. purified TGR, DTNB reduction, TNB absorbance 405 nm; note: potency is the fitted concentration of half-maximal effect; nearly all actives have a fitted effect of over 60% in size
#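 First, TGR (20 nM dispensed) and NADPH were mixed with compound. Second, a 15 min room-temperature incubation followed. Third, further NADPH and then DTNB were added to start the reaction. Finally, TNB absorbance was monitored kinetically.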
# Pf growth 48h = inhibits P. falciparum growth in the first generation, 48 h. P. falciparum luciferase growth in erythrocytes, 48 h. Potency, µM (titrated, usually from 28.7 µM), for inactives: at the top dose activity change, negative = inhibition, hits mostly inhibitors. 310,000 compounds, 5.9% hits. AID 504832; note: potency is the fitted concentration of half-maximal effect
#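 First compound was added to culture medium, then infected red cells at 0.1% parasitemia and 2% hematocrit (final). After incubation at 37 C under 5% CO2, luciferase detection reagent was dispensed and light output recorded.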
# Pf growth 96h = P. falciparum growth inhibition at 96 hour, primary screen for plastid delayed-death inhibitors | Potency, µM (series often up to 28.7 µM), for inactives: at the highest dose activity change, negative = inhibition, hits mostly inhibitors | AID 504834 | P. falciparum luciferase reporter growth, 96 h | 320,000 compounds, 6.9% hits; note: potency is the fitted concentration of half-maximal effect
#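 96 h incubation, 37 C, 5% CO2, of luciferase-reporter P. falciparum-infected RBCs (2% hematocrit, 0.05% parasitemia final) with test compounds; endpoint luminescence.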
# The depositor's hits bear a star; ? = inconclusive; . = no result given; [ ] = another dose, or the depositor's remark. Shown are actives, neighbours in structure and some others; about 14% of the full set was active somewhere. Unless noted, calls come from the whole dose curve; as a rule, active = well fitted curve in the direction sought with a large enough effect; inconclusive = small, poorly fitted or top-dose-only effect, or another doubt; inactive = no such curve, though single readings can be large; an effect the other way counts as inactive or inconclusive. % is set by controls: 0 for no effect and ±100 for the full control effect.
SMILES,FBPA Giardia inh,HCMV inh,Sm TGR inh,Pf growth 48h,Pf growth 96h
COc1ccc(N2Cc3cccc(C(=O)NC(C)CCc4ccco4)c3C2=O)cc1 (stereo not drawn),-5%,-25,0%,.,12µM*
CCSc1nc2sc3c(c2c(=O)n1-c1ccccc1)CCN(C)C3,-16%,0,-5%,3.3µM*,82%
CC1/C=C/C=C/C=C/C=C/C=C/C=C/C=C/C(OC2OC(C)C(O)C(N)C2O)CC2O[C@@](O)(CC(O)CC(O)C(O)CCC(O)CC(O)CC(=O)OC(C)[C@H](C)C1O)CC(O)C2C(=O)O (stereo partly drawn),-27%,.,.,.,.
Cc1cc(C)cc(NC(=S)NC(=O)C2CC2)c1,.,2,13µM*,?,35%
Cc1ccc2c(c1)cc1c(=O)n(CC(=O)N3CCCCC3)nc(C)n12,.,-18,0%,.,.
CCCCCC(O)(c1ccccc1)C(CN1CCOCC1)c1ccccc1 (stereo not drawn),-21%,-60*,12%,2.6µM*,0%
O=C(CCN1C(=O)c2ccccc2C1=O)C1=NN[C@@H]2C(=O)N(c3ccc4c(c3)OCO4)C(=O)[C@H]12,-5%,31,25µM*,36%,5%
COc1cccc(-c2nccc(NCc3ccccc3OC)n2)c1,-14%,.,.,.,.
Cc1cc(C)c2c(=O)nc(SCc3ccccc3C)n(C3CC3)c2n1,.,3,3%,.,.
Cc1cc(C(=O)COC(=O)c2ccc(F)cc2)c(C)n1C,.,4,.,.,.
CCc1cc(C(=O)N=Nc2c(O)[nH]c3ccc([N+](=O)[O-])cc23)c2ccccc2n1,4%,-19,-21%,-10%,?
NC(=O)C1(N2CCCCC2)CCN(C(=O)Nc2ccc(F)cc2)CC1,.,8,3%,.,.
CN(C)c1ccc(/C=C(\C#N)C(=O)c2ccccc2)cc1,3%,-63*,0%,6%,4%
Cc1cc(-c2ccccc2)nc2c(Br)c(=O)[nH]n12,3%,-13,45µM*,-22%,10%
FC(F)(F)c1ccc2c(c1)ncn2C1CCN(Cc2nnnn2C2CCCCC2)CC1,4%,17,-7%,4.1µM*,-1%
CC1(C#N)c2ccccc2C(Br)=CN1C(=O)c1ccccc1 (stereo not drawn),.,2,-36%,10µM*,?
COc1ccc(OC)c(Nc2ncnc3ccc(Br)cc23)c1,0%,-63*,0%,?,?
CC(=O)NC(c1ccco1)c1cc(Cl)c2ccc(Cl)nc2c1O (stereo not drawn),.,-29,?,-15%,1%
CCOC(=O)c1cc(C#N)c(N2CCN(C(=O)c3ccccc3)CC2)nc1C(F)(F)F,2%,-27,-4%,?,10µM*
Cc1ccn2c(CNCCCn3cccn3)c(C(=O)N3CCCCCC3)nc2c1,0%,2,-21%,8%,24%
COc1cc(C2c3cc4c(cc3OC(NCCc3ccccc3)C2C)OCO4)cc(OC)c1OC (stereo not drawn),.,-82*,.,.,.
Cc1ccc(Nc2nc(-c3c(C)nc4ncccn34)cs2)cc1,-24%,8,-23%,?,0%
CCc1ccc(N2C(=O)NC(=O)/C(=C\c3cccn3CCOc3ccc(C(C)C)cc3)C2=O)cc1,3%,-23,?,145%,175%
O=C(CCOc1ccccc1)Nc1ccnn1C1CCN(Cc2ccc(O)cc2)CC1,.,-16,40µM*,9.3µM*,24%
O=C(Nc1ccc(Cl)cc1)NC1CCCC1Cc1ccco1 (stereo not drawn),-25%,.,45µM*,10µM*,?
SMILES,FBPA Giardia inh,HCMV inh,Sm TGR inh,Pf growth 48h,Pf growth 96h
C[C@@H]1CN([C@@H](C)CO)C(=O)CCCn2nncc2CO[C@@H]1CN(C)C(=O)Nc1cccc(C(F)(F)F)c1,.,24,.,.,.
c1ccc(Nc2c3c(nc4ccccc24)CCC3)cc1,-1%,?,-6%,?,9%
COc1ccc(-n2nc(C(=O)NCC(=O)Nc3cc(OC)c(OC)c(OC)c3)c3ccccc3c2=O)cc1,20%,-31,3%,9.3µM*,6%
C=CCN=C1N[C@@H](c2ccccc2)C(C(=O)OC)=C(C)N1CC,23%,.,1%,31%,?
C#CC1(N2CCCCC2)CCCCC1,.,-62*,.,.,.
N#CC(c1ccc(Cl)cc1)c1ccc(Cl)nn1 (stereo not drawn),-14%,-82*,-6%,.,?
Cn1cccc1/C=N/NC(=O)c1cccs1,.,18,-11%,80%,40%
CC(C)c1ccccc1OCCCCCNCCO,-23%,25,2%,4.1µM*,4.1µM*
COc1ccccc1C(=O)NC(=S)Nc1ccc(NC(=O)c2cccs2)cc1,5%,-67*,-29%,?,8%
CC(=O)n1cc(N(C(=O)CCl)c2ccc([N+](=O)[O-])cc2)c2ccccc21,-13%,?,0.71µM*,3.7µM*,?
COc1cc(/C=C2\C(=O)NC(=O)N(c3ccccc3)C2=O)cc(OC)c1O,10µM*,-27,87%,8%,.
Cc1sc2nc(C3CC3)nc(SCC(=O)N3c4ccccc4CC3C)c2c1C (stereo not drawn),3%,.,9%,?,48%
COc1ccc(/C(C)=N/Nc2nncc3ccccc23)cc1,6%,20,29%,175%,312%
Cc1ccc(S(=O)(=O)NC(=O)Nc2ccc(N(C)C)cc2)cc1,.,-18,50µM*,0.74µM*,0.47µM*
O=C(O)COc1ccccc1/C=N/NC(=O)CSc1nc2ccccc2n1Cc1ccc(Cl)cc1,16%,-15,10%,15µM*,?
Cc1ccc(S(=O)(=O)NCCN2CCOCC2)s1,.,-67*,5%,45%,9%
Cc1ccccc1C(=O)N1CCC(C(=O)Nc2cc(C(F)(F)F)ccc2N2CCCC2)CC1,.,-14,-9%,-24%,10µM*
COc1ccc(NC(=O)CSC2=Nc3ccccc3C3=NC(CCC(=O)NCCc4ccccc4)C(=O)N23)c(OC)c1 (stereo not drawn),.,-37,13%,.,.
COc1ccc(C(=O)CCNc2cccc(Cl)c2)cc1,1%,77,45µM*,117%,?
CN(C(=O)CN1C(=O)/C(=C/c2ccc(F)cc2)SC1=S)C1CCS(=O)(=O)C1 (stereo not drawn),-7%,-23,11%,-1%,20%
CC(C)(C)c1ccc(-n2nc(C(N)=O)c(O)cc2=O)cc1,-8%,3,0%,?,-4%
O=C1CSC(c2ccc([N+](=O)[O-])cc2)N1C1CCCCC1 (stereo not drawn),1%,14,19%,-8%,0.47µM*
CC(Sc1nc(NCc2ccccc2)nc(N2CCOCC2)n1)C(=O)Nc1ccccc1 (stereo not drawn),2%,1,-14%,?,.
COc1ccccc1-c1c(C(F)(F)F)oc2c(CN3CCCCC3C)c(O)ccc2c1=O (stereo not drawn),.,-4,-2%,.,.
